Our source for the composite z-score and z-score values is PubChem BioAssay.

Activity calls are given as the source filed them. Unless noted, the rule behind the calls is not given here.

Assay [1] concerns Wnt5a (protein binding on small-molecule microarray). Description: Wnt5a binders on small-molecule microarray, primary screen, biophysical, 635/667 nm fluorescence (AID 1142).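 Note: fluorescence read at 667 nm with signal to noise per printed feature.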 As to conditions: 635 nm fluorescence, higher = more signal.
Assay [2] can be described thus: cell viability in Huh7 cells, primary screen, cytotoxicity control for HCV replication inhibitor project, CellTiter-Glo luminescence, basal, 48 h (AID 1143).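 Note: Huh7 hepatoma cells carrying a hepatitis C replication reporter with no stimulus; test concentration not given here.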 The note with it: Huh7 HCV replicon, higher = more signal, called active from +8 up or from −8 down.
A short description of assay [3]: P. aeruginosa biofilm formation inhibitors, primary screen, PAO1 strain, BacTiter-Glo luminescence, LB-PBS (AID 1144). The note with it: 12 h, higher = more signal.
Assay [4] can be described thus: CREB reporter modulators without forskolin, primary screen, cell-based, PC12, CRE-LacZ reporter, unstimulated (AID 1145). The note with it: no forskolin, luminescence, 4.5 h, higher = more signal, called active from +8 up or from −8 down.
The nature of assay [5]: CREB reporter modulators under forskolin, primary screen, cell-based, PC12, CRE-LacZ reporter, forskolin-stimulated (AID 1146).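 Note: PC12 cells with 6xCRE LacZ reporter stimulated by forskolin 10 µM; beta-galactosidase reporter signal reflecting CREB driven transcription.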 The note with it: luminescence, 4.5 h, higher = more signal, called active from +8 up or from −8 down.
Assay [6] addresses Streptavidin (Streptomyces avidinii) (UniProt P22629). Description: streptavidin binders on small-molecule microarray, primary screen, artefact control for SMM compound annotation, biophysical, 635/667 nm fluorescence (AID 1147).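 Note: signal reflects streptavidin binding to arrayed compounds as a control protein.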 As to conditions: streptavidin binding, higher = more signal.
A short description of assay [7]: small-molecule binders of probe aInhba, primary screen, biochemical, small-molecule microarray, 635/667 nm fluorescence (AID 1148).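 Note: score merges 667nm spot fluorescence with signal-to-noise for antibody binding to printed compounds.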 The note with it: higher = more signal.
Assay [8] has as its target Torsin-1A (Homo sapiens) (UniProt O14656). Description: torsin A binders from cell lysate, primary screen, small-molecule microarray, wild-type, 635/667 nm (AID 1149). As to conditions: COS7 hTOR1A-WT lysate, 635 nm fluorescence, higher = more signal.
Assay [9] shares this target. In words: small-molecule binders of mutant TOR1A in lysate, primary screen, cell lysate, small-molecule microarray, COS7 lysate, 635/667 nm fluorescence (AID 1150).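 Note: score pools 667 nm emission and signal to noise measuring lysate protein binding.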 As to conditions: COS7 hTOR1A mutant lysate, 635 nm fluorescence, higher = more signal.
The subject of assay [10] is Sonic hedgehog protein (Shh). Description: small-molecule binders of Shh protein, primary screen, biochemical, small-molecule microarray, 635/667 nm fluorescence (AID 1151).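 Note: Shh protein binding to compounds spotted on small-molecule microarray slides; score combines spot fluorescence intensity with signal-to-noise across triplicate slides.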 As to conditions: small-molecule microarray binding, 635 nm fluorescence; higher = more signal.
Assay [11] can be described thus: E. coli DRC41 culture turbidity changes, primary screen, E. coli filamentation inducer project, strain DRC41, OD650, 48 h (AID 1152).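 Note: E. coli MC1000 strain DRC41 lacking acrAB efflux pump and sulA.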 As to conditions: E. coli DRC41 (acrAB sulA), higher = more signal, called active from +8 up or from −8 down.
Assay [12] is described as follows: small-molecule binders of probe aLefty1, primary screen, biochemical, small-molecule microarray, 635/667 nm fluorescence (AID 1153).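 Note: score merges spot fluorescence with signal-to-noise ratio from the scanned slide images.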 The note with it: higher = more signal.
The nature of assay [13]: PSAC antagonists in infected red cells, primary screen, cell-based, P. falciparum Indochina, OD700, 1 h (AID 1154). As to conditions: P. falciparum Indochina infected RBC osmotic lysis, higher = more signal, called active from +8 up or from −8 down.
Assay [14] is described as follows: PSAC antagonists in infected red cells, primary screen, cell-based, P. falciparum Indochina, OD700, 2 h (AID 1155).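 Note: lysis reports solute entry through the parasite surface anion channel PSAC; channel blockers reduce lysis of infected cells.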 As to conditions: P. falciparum Indochina infected erythrocytes, osmotic lysis OD700; higher = more signal, called active from +8 up or from −8 down.
Assay [15] can be described thus: osmotic lysis modulators in infected erythrocytes, primary screen, PSAC antagonist project, cell-based, P. falciparum Indochina, OD700, 3 h (AID 1156). The note with it: higher = more signal, called active from +8 up or from −8 down.
Assay [16] is described as follows: PSAC antagonists in infected red cells, primary screen, cell-based, P. falciparum Indochina, OD700, 18 h (AID 1157). As to conditions: P. falciparum Indochina infected erythrocytes, osmotic lysis OD700, 18 h; higher = more signal, called active from +8 up or from −8 down.
Assay [17] in a line: modulators of S6 phosphorylation in cells, primary screen, cell-based, A549, cytoblot, luminescence, serum-stimulated (AID 1158).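 Note: serum-stimulated A549 lung adenocarcinoma cells; signal is phosphorylated S6 detected by cytoblot immunostaining with HRP secondary.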 As to conditions: A549 phospho-S6 cytoblot, 5 h, higher = more signal.
Assay [18] deals with NADPH oxidase 2 (Homo sapiens) (UniProt P04839). Description: NOX2-dependent H2O2 signal modulators, primary screen, NOX inhibitor project, cell-based, HEK293-NOX2, PMA-stimulated, Amplex Red fluorescence (AID 1159). Note: test concentration not given here. The note with it: 45 min, higher = more signal, called active from +8 up or from −8 down.
Assay [19] addresses NADPH oxidase 4 (Homo sapiens) (UniProt Q9NPH5). Description: NOX4-dependent H2O2 signal modulators, primary screen, NOX inhibitor project, cell-based, HEK293-NOX4, tetracycline-induced, Amplex Red fluorescence (AID 1160). The note with it: 45 min, higher = more signal, called active from +8 up or from −8 down.
For assay [20], the target named is NADPH oxidase 5 (Homo sapiens) (UniProt Q96PH1). Description: NOX5-dependent H2O2 signal modulators, primary screen, NOX inhibitor project, cell-based, HEK293-NOX5, Amplex Red fluorescence (AID 1161). The note with it: HEK293-NOX5, ionomycin, 45 min, higher = more signal.
Chain of NADPH oxidase 5 (Homo sapiens) (Q96PH1 whole entry, looked up): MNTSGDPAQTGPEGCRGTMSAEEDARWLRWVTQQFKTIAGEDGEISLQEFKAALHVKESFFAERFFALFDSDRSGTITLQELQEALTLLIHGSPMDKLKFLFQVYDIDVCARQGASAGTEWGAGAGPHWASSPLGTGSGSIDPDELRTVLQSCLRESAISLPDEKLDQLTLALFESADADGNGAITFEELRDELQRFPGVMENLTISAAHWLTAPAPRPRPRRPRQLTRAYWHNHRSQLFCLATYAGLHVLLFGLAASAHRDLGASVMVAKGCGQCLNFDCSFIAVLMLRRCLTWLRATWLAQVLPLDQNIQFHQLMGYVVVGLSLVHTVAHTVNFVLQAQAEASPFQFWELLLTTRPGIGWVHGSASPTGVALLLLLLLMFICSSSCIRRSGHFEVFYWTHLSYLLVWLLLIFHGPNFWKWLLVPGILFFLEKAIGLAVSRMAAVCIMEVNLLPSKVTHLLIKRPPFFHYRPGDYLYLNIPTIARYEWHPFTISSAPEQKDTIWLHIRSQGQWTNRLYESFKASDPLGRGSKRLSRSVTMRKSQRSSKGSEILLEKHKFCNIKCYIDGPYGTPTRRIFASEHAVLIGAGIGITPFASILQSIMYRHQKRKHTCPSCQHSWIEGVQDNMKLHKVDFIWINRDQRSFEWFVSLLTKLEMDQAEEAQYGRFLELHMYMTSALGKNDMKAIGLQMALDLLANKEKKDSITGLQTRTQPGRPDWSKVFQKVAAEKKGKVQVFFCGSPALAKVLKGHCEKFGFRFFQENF

Chain of NADPH oxidase 4 (Homo sapiens) (Q9NPH5 whole entry, looked up): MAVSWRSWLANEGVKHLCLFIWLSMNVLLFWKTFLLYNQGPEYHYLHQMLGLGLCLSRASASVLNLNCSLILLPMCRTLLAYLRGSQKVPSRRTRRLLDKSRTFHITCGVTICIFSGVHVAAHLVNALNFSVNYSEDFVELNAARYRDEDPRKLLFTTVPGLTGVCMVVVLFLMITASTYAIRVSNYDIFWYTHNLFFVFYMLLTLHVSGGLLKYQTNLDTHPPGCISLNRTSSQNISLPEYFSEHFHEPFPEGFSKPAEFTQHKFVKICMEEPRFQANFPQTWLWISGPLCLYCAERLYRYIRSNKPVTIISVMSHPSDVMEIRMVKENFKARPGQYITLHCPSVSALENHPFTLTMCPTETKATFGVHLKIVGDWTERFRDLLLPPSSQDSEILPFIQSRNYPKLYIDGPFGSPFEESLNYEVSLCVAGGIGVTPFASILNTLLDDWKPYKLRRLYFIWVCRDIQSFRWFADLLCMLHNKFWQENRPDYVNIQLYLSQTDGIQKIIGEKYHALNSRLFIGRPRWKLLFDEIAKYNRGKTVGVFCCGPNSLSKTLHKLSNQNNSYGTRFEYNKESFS
Chain of NADPH oxidase 2 (Homo sapiens) (P04839 whole entry, looked up): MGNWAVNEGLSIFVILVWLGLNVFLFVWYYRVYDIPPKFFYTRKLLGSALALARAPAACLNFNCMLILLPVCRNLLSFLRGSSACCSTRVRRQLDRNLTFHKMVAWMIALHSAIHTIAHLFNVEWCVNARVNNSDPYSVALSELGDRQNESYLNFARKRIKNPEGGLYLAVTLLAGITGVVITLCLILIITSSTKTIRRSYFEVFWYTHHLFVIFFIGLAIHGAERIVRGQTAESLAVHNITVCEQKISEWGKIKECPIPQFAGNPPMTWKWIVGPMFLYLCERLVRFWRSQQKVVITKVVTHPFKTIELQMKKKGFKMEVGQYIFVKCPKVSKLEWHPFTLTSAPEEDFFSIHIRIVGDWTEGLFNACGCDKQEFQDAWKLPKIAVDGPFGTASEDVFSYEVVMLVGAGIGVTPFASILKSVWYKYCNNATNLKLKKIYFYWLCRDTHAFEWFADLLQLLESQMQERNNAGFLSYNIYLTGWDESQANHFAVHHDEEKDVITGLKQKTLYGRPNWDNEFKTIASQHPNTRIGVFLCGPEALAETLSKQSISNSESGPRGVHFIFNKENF
Chain of Streptavidin (Streptomyces avidinii) (P22629 whole entry, looked up): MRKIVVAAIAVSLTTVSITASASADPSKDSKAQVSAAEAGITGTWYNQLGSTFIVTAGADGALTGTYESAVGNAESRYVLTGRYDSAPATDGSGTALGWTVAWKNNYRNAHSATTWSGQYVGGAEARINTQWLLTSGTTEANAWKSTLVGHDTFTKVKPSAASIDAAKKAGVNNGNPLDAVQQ
Chain of Torsin-1A (Homo sapiens) (O14656 whole entry, looked up): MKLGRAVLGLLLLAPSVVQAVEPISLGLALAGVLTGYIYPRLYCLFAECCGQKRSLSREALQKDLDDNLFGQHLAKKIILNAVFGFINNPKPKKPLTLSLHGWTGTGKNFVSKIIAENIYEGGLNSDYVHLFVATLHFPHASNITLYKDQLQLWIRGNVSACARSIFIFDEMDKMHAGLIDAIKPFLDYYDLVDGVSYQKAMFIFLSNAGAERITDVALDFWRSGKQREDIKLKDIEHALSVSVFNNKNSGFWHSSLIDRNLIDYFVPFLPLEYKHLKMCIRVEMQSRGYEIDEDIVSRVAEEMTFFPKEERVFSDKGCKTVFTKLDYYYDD

In the case of `COCCOC(=O)N1C(=O)[C@@]2(c3ccccc31)[C@H](c1ccccc1OCCO)N1[C@H](c3ccccc3)[C@H](c3ccccc3)OC(=O)[C@H]1[C@@H]2C(N)=O`, the composite z-score is 0.408 in [1]; 1.25 in assay [6]; 0.296 in [7]; -0.401 in the assay with Torsin-1A (Homo sapiens) [8]; 1.07 in the assay with Torsin-1A (Homo sapiens) [9]; 1.48 in assay [10]. The compound also showed a composite z-score in assay [12] of 0.221. The z-score was -4.2 (inactive) in [2]; -0.0116 (inactive) in assay [3]; 0.272 (inactive) in [4]; 1.86 (inactive) in assay [5]; -0.714 (inactive) in assay [11]; 3.59 (inactive) in assay [13]. Moreover, the z-score in [14] is 1.18 (inactive); in assay [15], -0.463 (inactive); in assay [16], 0.689 (inactive); in assay [17] it was 0.231; in [18], 1.88 (inactive); in [19] it was 0.787 (inactive). Further, the z-score in assay [20] turned out to be 0.212.
Turning to `CN(C)CCCNC(=O)[C@@H]1c2ccccc2C(=O)N(C2CCCCC2)[C@H]1c1ccc(CO)cc1`, the composite z-score in [1] was 0.76; in assay [6], 0.139; in [7], 0.271; with Torsin-1A (Homo sapiens) [8] it was 0.567; in the assay with Torsin-1A (Homo sapiens) [9] it was 1.03; in assay [10], 1.81. Also, in [12], the composite z-score was found to be 0.2. In addition, the z-score is -0.395 (inactive) in assay [2]; -0.312 (inactive) in [3]; 1.24 (inactive) in assay [4]; -0.291 (inactive) in assay [5]; 0.196 (inactive) in [11]; 1.1 (inactive) in assay [13]. Besides, the z-score was -0.541 (inactive) in assay [14]; 1.67 (inactive) in [15]; 0.253 (inactive) in assay [16]; 0.189 in assay [17]; 0.2 (inactive) in [18]; 0.197 (inactive) in [19]. The compound further had a z-score in assay [20] of -0.301.
Consider `[N-]=[N+]=NC[C@H](Cc1ccccc1)NC(=O)c1ccccc1`, for which the composite z-score in [1] is -0.022; in [6], 0.148; in assay [7], -0.0695; with Torsin-1A (Homo sapiens) [8], 0.601; in the assay with Torsin-1A (Homo sapiens) [9], 0.265; in assay [10], -0.0168. The composite z-score in assay [12] was determined as 0.0606. Besides, the z-score in [2] is -0.34 (inactive); in assay [3], 0.138 (inactive); in assay [4], 0.6 (inactive); in [5], -0.308 (inactive); in [11] it was 1.44 (inactive); in assay [13], 0.0465 (inactive). In addition, the z-score was 0.872 (inactive) in [14]; 0.264 (inactive) in assay [15]; 0.432 (inactive) in [16]; -0.282 in assay [17]; 0.192 (inactive) in assay [18]; -0.441 (inactive) in assay [19]. This compound also returned a z-score in [20] of 0.122.
On to `CCOC(=O)C1=CC[C@@H](c2ccccc2)N(S(=O)(=O)c2ccc(C)cc2)[C@H]1C=Cc1ccccc1`, for which the composite z-score in [1] was -0.109; in [6], 0.261; in [7], 0.0713; with Torsin-1A (Homo sapiens) [8], 0.0331; in the assay with Torsin-1A (Homo sapiens) [9], -0.0749; in assay [10] it was -0.723. In addition, the composite z-score in [12] was found to be 0.436. In addition, the z-score in assay [2] was -2.35 (inactive); in [3], 0.17 (inactive); in assay [4] it was -0.0696 (inactive); in assay [5], 0.521 (inactive); in [11], -1.11 (inactive); in assay [13] it was 1.92 (inactive). Besides, the z-score was 1.12 (inactive) in assay [14]; -0.684 (inactive) in [15]; 0.779 (inactive) in assay [16]; -0.577 in [17]; 0.549 (inactive) in [18]; -0.395 (inactive) in assay [19]. For the same compound, in assay [20], the z-score stood at 0.884.
For `CCOC(=O)C1=CCC(c2ccccc2)N(S(=O)(=O)c2ccc([N+](=O)[O-])cc2)C1` (stereo not given), the composite z-score is -0.206 in [1]; 0.108 in assay [6]; -0.128 in [7]; 0.331 in the assay with Torsin-1A (Homo sapiens) [8]; 0.458 in the assay with Torsin-1A (Homo sapiens) [9]; 0.188 in assay [10]. The compound also gave a composite z-score in assay [12] of 0.0451. Further, the z-score in assay [2] is -3.61 (inactive); in [3], 0.697 (inactive); in assay [4], 1.23 (inactive); in assay [5] it was -0.536 (inactive); in [11], -0.72 (inactive); in assay [13], 2.62 (inactive). Also, the z-score in [14] was 0.987 (inactive); in assay [15] it was 1.4 (inactive); in assay [16], 0.46 (inactive); in assay [17] it was -0.412; in assay [18], 0.528 (inactive); in [19] it was -0.114 (inactive). Also, the z-score in assay [20] is -0.023.
